hgDAF-12 ag = hgDAF-12 agonism, primary luciferase screen. 1.8% of 370,000 active. HEK293 GAL4-hgDAF12 UAS-luciferase reporter, agonist luminescence; normalized to butyrate control. activation, % at 6.8 µM;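 active = activation above a cutoff set at the mean of all screened compounds plus 3 SD, cut at about 10% in these data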;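 note: 0% = DMSO wells and 100% = sodium butyrate wells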
SMARCA2 activ = activators of SMARCA2 function. 1% of 370,000 active. activation, % at 9.1 µM. MG213 cells, MMTV-luciferase reporter, dexamethasone, overnight. AID 652017; in the data active = activation above about 7.8%;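 note: 0% = vehicle wells and 100% = reference activator wells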
DAX1 inh-1 = blocks DAX1 repression of SF-1 activated StAR promoter | HEK293T StAR-luciferase reporter, SF-1/DAX-1 repression relief | inhibition, % at 6.8 µM | 1.1% of 370,000 active;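 active = inhibition above the mean over all tested compounds plus 3 SD, cut at about 3.6% in these data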;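 note: 0% = DAX-1 cells with DMSO and 100% = cells lacking DAX-1 with DMSO; higher inhibition means more luminescence from relief of DAX-1 repression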
ssDAF12 agonist = S. stercoralis DAF-12 activation, primary screen; HEK293 ssDAF-12/GRIP1 lit1-tk-luc reporter, luminescence; % of 3 µM dafachronic acid response; activation, % at 6.8 µM; 1% of 370,000 active;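 active = activation above the mean over all tested compounds plus 3 SD, cut at about 0.9% in these data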;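 note: 0% = DMSO-only wells and 100% = 3 µM delta7-dafachronic acid wells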
DAX1 inh-2 = NR0B1 (DAX1) inhibition; HEK293 Gal4-DAX1 luciferase reporter, luminescence; 0.99% of 340,000 active; inhibition, % at 6.75 µM; AID 504766;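 active = inhibition above the mean over all tested compounds plus 3 SD, cut at about 4.2% in these data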;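 note: 0% = DAX1-transfected cells with DMSO and 100% = empty-vector control cells with DMSO; inhibition shows as a rise in luminescence from relieved DAX1 repression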
hcDAF-12 act = activates DAF-12 receptor from parasite H. contortus | HEK293 hcDAF-12 lit1-tk-luc reporter, luminescence; 0% DMSO, 100% Δ7-dafachronic acid | activation, % at 6.8 µM | 1.4% of 370,000 active;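 active = activation above the mean of all tested compounds plus 3 SD, cut at about 5.5% in these data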;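 note: 100% = response to 3 µM Δ7-dafachronic acid high control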
hgDAF12 conf = confirmation of H. glycines DAF-12 agonists; HEK293 GAL4-hgDAF12 luciferase reporter, agonist mode; percent of butyrate response; activation, % at 6.8 µM; 80% of 3,300 active; shares compounds with hgDAF-12 ag;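 active = mean activation over triplicate wells above the hit cutoff derived from the earlier primary screen, cut at about 11% in these data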;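 note: 0% = DMSO low control and 100% = 2 mM sodium butyrate high control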
LXR ag 2 = LXR-beta agonism as DAF-12 counter-screen. shares compounds with hgDAF-12 ag. HEK293 Gal4-LXR luciferase reporter, 24 h. activation, % at 6.8 µM. 3,300 tested, under 10 active;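 active = mean activation of the triplicate above a set limit carried over from the primary screen, none filed active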
Target sequence (P55055 whole entry, looked up, the tested form may be a part): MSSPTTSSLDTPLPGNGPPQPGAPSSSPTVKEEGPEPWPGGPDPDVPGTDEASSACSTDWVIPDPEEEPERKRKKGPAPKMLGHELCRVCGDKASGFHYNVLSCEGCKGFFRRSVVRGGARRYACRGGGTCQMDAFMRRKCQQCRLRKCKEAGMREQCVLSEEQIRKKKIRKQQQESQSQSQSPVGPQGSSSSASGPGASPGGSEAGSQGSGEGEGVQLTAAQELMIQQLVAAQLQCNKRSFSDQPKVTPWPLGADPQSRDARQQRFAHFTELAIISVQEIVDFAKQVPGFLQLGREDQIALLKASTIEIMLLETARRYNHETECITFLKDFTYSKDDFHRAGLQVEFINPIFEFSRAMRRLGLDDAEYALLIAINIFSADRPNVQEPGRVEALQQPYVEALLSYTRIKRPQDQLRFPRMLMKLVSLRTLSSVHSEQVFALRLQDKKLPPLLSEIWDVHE
Numbers without * were called inactive; · = no result shown. A selection: hits, their analogues and other compounds. The true share with any hit is near 4.8%.

SMILES | hgDAF-12 ag | SMARCA2 activ | DAX1 inh-1 | ssDAF12 agonist | DAX1 inh-2 | hcDAF-12 act | hgDAF12 conf | LXR ag 2
Cc1ccc2nc(-c3ccc(NC(=O)CN4C(=O)NC(C)(c5ccc(OC(F)F)cc5)C4=O)cc3)sc2c1 (stereo unspecified) | 15* | -2 | 2 | 0 | -1 | 5.8* | 14* | 1
Cc1nn(C(=O)c2cccs2)c(N)c1-c1ccccc1 | 15* | 5 | 3.7* | -1 | 3 | 5 | 17* | 0
c1ccc2c(c1)CN1C(=N2)COc2ccccc2C1c1nc2ccccc2[nH]1 (stereo unspecified) | 15* | 7 | 4.4* | 2.0* | · | 6.0* | 8 | 0
COC(=O)[C@]12C[C@H](CC(=O)NCCC(C)C)C(=O)N(Cc3cccc4ccccc34)C1=C[C@H](C(C)C)O[C@@H]2C1CC1 | 2 | 0 | 0 | -1 | · | -2 | · | ·
O=C(C=Cc1ccc2c(c1)OCO2)c1ccccc1 | 13* | 7 | 0 | 0 | 1 | 3 | 11* | 0
CO/C(N)=C(\C#N)N=Cc1ccccc1Cl | 14* | 8 | 2 | 1 | 1 | 1 | 3 | 0
Cc1c(NC(=O)/C(C#N)=C/c2ccccc2)c(=O)n(-c2ccccc2)n1C | 0 | -1 | 0 | -1 | -1 | 0 | · | ·
C/C(CC(=O)Nc1cccc(Cl)c1Cl)=N\NC(=O)c1ccccc1N | 14* | 5 | 2 | 0 | 4.2* | 5 | 3 | 0
CCOC(=O)Cc1ccc2sc(-c3ccccc3)nc2c1 | 13* | 2 | 3 | 0 | 4 | 4 | 14* | 1
COc1ccc(OCC(=O)Nc2ccc(Cl)cc2)cc1 | 2 | 5 | -1 | -1 | 1 | 2 | · | ·
Cc1cccc(-c2nsc(SCC(=O)NCC3CCCO3)n2)c1 (stereo unspecified) | 18* | 1 | 1 | -2 | -1 | 0 | 2 | 0
CSc1ccc(C2NC(=O)c3ccccc3N2)cc1 (stereo unspecified) | 15* | 4 | 0 | 0 | 4.6* | 3 | 14* | 0
COc1ccc(/C=C/c2nc3ccccc3n2C)cc1 | -12 | -4 | -2 | -3 | -4 | -4 | · | ·
C#CC1(NC(=S)Nc2cccc(OC)c2)CCCCC1 | 15* | -3 | 1 | 0 | 2 | 2 | 1 | 0
COc1ccc(CNC(=O)c2sc3nc(C)c(Cl)c(C)c3c2N)cc1 | -1 | -3 | 0 | -1 | · | -2 | · | ·
Cc1cccn2c(=O)c3cc(C(=O)NCc4ccco4)c(=N)n(C4CCCCC4)c3nc12 | · | · | · | · | 1 | · | · | ·
Oc1[nH]c2ccccc2c1N=Nc1nncc2ccccc12 | 16* | 3 | 3 | 0 | 3 | 3 | 12* | 1
CC(CCc1ccccc1)NC(=O)[C@@H]1Cc2ccccc2CN1 (stereo partly specified) | 3 | 0 | 0 | -1 | -1 | 1 | · | ·
c1cnn2c(-c3ccc4c(c3)CCO4)cnc2c1 | 14* | -1 | 1 | -1 | · | -1 | 8 | 0
Cc1ccc(C(=O)COc2nc(C)cc(C)c2C#N)cc1 | 2 | -3 | -1 | -1 | 1 | 3 | · | ·
Cc1noc(NS(=O)(=O)c2ccc(N/C=C\C(=O)c3ccc(Br)cc3)cc2)c1C | 2 | 1 | 1 | 0 | 2 | 1 | · | ·
O=S1(=O)N[C@@H](Cc2ccccc2)COc2cccc(N3CCCCC3)c21 | 0 | -4 | -1 | -1 | · | -1 | · | ·
Cc1onc(-c2ccccc2)c1C(=O)OCC(=O)c1ccccc1 | 1 | 0 | 0 | -1 | -1 | -1 | · | ·
O=C([C@@H]1C[C@H]1c1ccccc1)N1CCC(Oc2cccnc2)CC1 | 0 | 3 | 0 | -1 | · | 0 | · | ·
C=CCNC(=O)c1ccc2nc(Cc3ccc(OC)cc3)oc2c1 | 10 | 7 | 1 | 1 | 3 | 5 | · | ·
CCN(CC)CCCN1C(=O)C(=O)/C(=C(/O)c2ccc(OC)cc2)C1c1ccco1 (stereo unspecified) | 14* | -1 | 0 | -1 | 0 | 1 | 4 | 0

Screening results (PubChem BioAssay)
